Screening data (PubChem)
A selection: hits, their analogues and other compounds. The true share with any hit is near 1.2%.
RGS7-Gao = modulates binding of RGS7 to human Galphao. P09471. Multiplexed bead flow cytometry; actives lie on both sides. binding response (% of control), % at 10 µM. 220,000 compounds, 0.35% hits. AID 1439; in the data active means binding response below about 49% or above about 150%; inconclusive means no clear call, values can overlap the other calls; inactive means in between;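 further: fluorescent Galphao held in activated GDP-AlF4 state binding bead-coupled RGS7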
Target sequence (P09471 whole entry, looked up): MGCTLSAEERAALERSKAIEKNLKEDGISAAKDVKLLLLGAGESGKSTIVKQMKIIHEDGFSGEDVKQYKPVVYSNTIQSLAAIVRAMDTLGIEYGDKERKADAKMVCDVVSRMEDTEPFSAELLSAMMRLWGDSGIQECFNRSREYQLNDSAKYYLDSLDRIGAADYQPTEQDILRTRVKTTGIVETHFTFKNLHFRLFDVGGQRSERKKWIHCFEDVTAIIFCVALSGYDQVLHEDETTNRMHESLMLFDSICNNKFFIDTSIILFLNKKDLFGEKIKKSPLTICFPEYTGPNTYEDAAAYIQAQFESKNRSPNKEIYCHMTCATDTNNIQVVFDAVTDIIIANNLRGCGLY
Avidin bead fluor = avidin bead compound fluorescence profile | fluorescence (KMESF) at 10 µM | Avidin beads, compound fluorescence 488/530 nm, flow cytometry; active compounds read high | AID 1775 | 220,000 compounds, 0.38% hits; in the data active means fluorescence above about 47
RGS4-Gao reg = modulates binding of RGS4 to human Galphao; P09471; Multiplexed bead flow cytometry; actives lie on both sides; binding response (% of control), % at 10 µM; 220,000 compounds, 0.33% hits; in the data active means binding response below about 49% or above about 150%; inactive means in between;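 further: fluorescent Galphao activated with aluminum fluoride binding bead-coupled RGS4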
GSH fluor = GSH bead compound fluorescence profile. GSH beads flow cytometry, compound fluorescence 488/530 nm; active compounds read high. fluorescence (KMESF) at 10 µM. 190,000 compounds, 0.25% hits. AID 1776; in the data active means fluorescence above about 89;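 further: glutathione beads carrying GST-tagged Bcl family fusion proteins plus one bare bead set; values are compound well signal with DMSO vehicle wells as background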
RGS8-Gao reg = modulates binding of RGS8 to human Galphao; P09471; multiplexed bead flow cytometry; actives lie on both sides; response (percent of control binding), % at 10 µM; 220,000 compounds, 0.34% hits; AID 1423; in the data active means response below about 60% or above about 140%; inactive means in between;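 further: Galphao activated as the GDP aluminium fluoride complex binding bead-coupled RGS8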
RGS16-Gao = regulators of human RGS16-Galphao interaction. 220,000 compounds, 0.38% hits. bead-based flow cytometry RGS16-Galphao binding, fluorescence; actives lie on both sides. O15492+P09471. binding response (% of control), % at 10 µM. AID 1441;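 further: Galphao activated by GDP with aluminum fluoride before binding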
Target sequence (O15492 whole entry, looked up): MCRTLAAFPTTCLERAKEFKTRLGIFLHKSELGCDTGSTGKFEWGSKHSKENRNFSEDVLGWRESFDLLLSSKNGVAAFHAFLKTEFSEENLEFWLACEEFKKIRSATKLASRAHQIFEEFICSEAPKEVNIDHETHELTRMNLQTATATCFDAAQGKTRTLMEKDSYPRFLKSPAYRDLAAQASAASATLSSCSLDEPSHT
Target sequence (P09471 whole entry, looked up): as the sequence (P09471 whole entry, looked up) above
RGS-Gao = regulators of human RGS4-Galphao interaction. AID 1504. multiplexed bead flow cytometry, RGS–Galpha-o binding. 1,600 compounds, 99% hits. shares compounds with RGS16-Gao. RGS4–Galpha-o binding response, % at 10 µM;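 further: fluorescently labeled Galpha-o bound to GDP with aluminium fluoride binding biotinylated RGS beads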
Biotin-avidin = biotin-avidin bead binding disruption counter-screen; streptavidin beads, fluorescein-biotin binding, flow cytometry; 1,700 tested, under 10 active; shares compounds with RGS16-Gao; inhibition, % at 10 µM; AID 1783;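 active means inhibition above 50%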;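 further: median green fluorescence of gated singlet beads compared with DMSO control wells; 0% = DMSO wells and 100% = complete loss of bead fluorescence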
RGS8-Gao single = confirmation of regulators of human RGS8-Galphao interaction; shares compounds with RGS16-Gao; binding response (% of control), % at 10 µM; bead-based flow cytometry RGS8-Galphao binding, fluorescence; actives lie on both sides; AID 1836; 1,700 compounds, 3% hits; in the data active means binding response below about 72% or above about 130%; inactive means in between;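 further: Galphao activated as GDP AlF4 complex before binding bead RGS8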
RGS7-Gao single = confirmation of regulators of human RGS7-Galphao interaction; shares compounds with RGS16-Gao; bead-based flow cytometry RGS7-Galphao binding; actives lie on both sides; response (percent of control binding), % at 10 µM; 1,700 compounds, 7.8% hits; AID 1837; in the data active means response below about 75% or above about 130%; inactive means in between;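 further: fluorescent Galphao activated with GDP and aluminum fluoride binding bead-coupled RGS7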
RGS16-Gao conf = confirmation of regulators of human RGS16-Galphao interaction | AID 1838 | bead-based flow cytometry, RGS16-Galphao binding; actives lie on both sides | shares compounds with RGS16-Gao | 1,700 compounds, 4% hits | response (% of control binding), % at 10 µM; in the data active means response below about 74% or above about 130%; inactive means in between;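 further: Galphao activated as the GDP aluminium fluoride complex binding bead-coupled RGS16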
RGS4-Gao single = confirmation of regulators of human RGS4-Galphao interaction; RGS4-Galphao binding, multiplexed bead flow cytometry; actives lie on both sides; shares compounds with RGS16-Gao; binding response (% of control), % at 10 µM; 1,700 compounds, 4% hits; in the data active means binding response below about 74% or above about 130%; inactive means in between
RGS19-Gao conf = confirmation of regulators of human RGS19-Galphao interaction | shares compounds with RGS16-Gao | bead-based flow cytometry RGS19-Galphao binding; actives lie on both sides | 1,700 compounds, 5% hits | response (percent of control binding), % at 10 µM | AID 1841; in the data active means response below about 50% or above about 160%; inactive means in between;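 further: 100% = no compound control and 0% = blank background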
* marks the source's active call; other numbers are inactive results; ? = inconclusive; . = not tested or not shown; [ ] = dose if it differs, or a comment. Unless noted, how the calls were made is not given here.

SMILES	RGS7-Gao	Avidin bead fluor	RGS4-Gao reg	GSH fluor	RGS8-Gao reg	RGS16-Gao	Biotin-avidin	RGS8-Gao single	RGS7-Gao single	RGS16-Gao conf	RGS4-Gao single	RGS19-Gao conf	others
Cc1cc(=O)oc2cc(Oc3ccc([N+](=O)[O-])cc3[N+](=O)[O-])ccc12	91	8	93	9	75	25*	1	104	103	109	103	123	RGS-Gao=93*
CC(C)C(=O)NC(=S)N(Cc1ccccc1)Cc1ccccc1	106	6	106	7	123	184*[activator]	-1	101	62*	88	70*	171*[activator]	RGS-Gao=106*
Cc1ccccc1C1CCCN(Cc2nc(CC3CC3)no2)C1 (stereo unspecified)	93	13	97	11	96	99	.	.	.	.	.	.
CC(NC(=O)c1ccc(Br)s1)c1ccncc1 (stereo unspecified)	?	10	98	20	100	100	.	.	.	.	.	.
COc1ccccc1-n1c(-c2ccc(Cl)cc2)c[nH]c1=S	101	12	99	14	96	98	.	.	.	.	.	.
CC(C)NS(=O)(=O)c1ccc(OCC(=O)Nc2ccc3c(c2)OCO3)cc1	31*	6	38*	12	39*	33	-2	99	96	99	97	92
O=C(CN1C(=O)NC2NC(=O)NC21)N/N=C/c1ccccc1F (stereo unspecified)	96	28	96	58	95	96	.	.	.	.	.	.
COc1cccc(NC(=O)CSc2nnc(CN3CCOCC3)n2C)c1	22*	-1	31*	19	17*	6.3*	1	103	102	103	102	100
C/C(=N/NC(=O)c1cccs1)c1cccc(NC(=O)C2CC2)c1	97	.	97	7	100	95	.	.	.	.	.	.
Cc1ccc(-n2ncc(-c3nn[nH]n3)c2N)cc1	?	7	89	.	98	91	.	.	.	.	.	.
Cc1cc(NC(=O)C2CCC2)n(-c2ccccn2)n1	6.5*	-3	8.2*	48	14*	3.5*	1	99	106	100	100	99
COc1ccc(CN2CCN(c3cccc(C)c3C)CC2)cc1OC	99	11	101	54	101	100	.	.	.	.	.	.
NC(=O)CC(NC(=O)c1ccccc1)c1ccc(NC2CCCC2)c([N+](=O)[O-])c1 (stereo unspecified)	?	9	100	.	104	101	.	.	.	.	.	.
COc1ccc(S(=O)(=O)N(C)c2c(C)n(C)n(-c3ccccc3)c2=O)cc1OC	203*[activator]	107*	119	25	100	105	3	92	67*	74*	71*	50*	RGS-Gao=119*
O=C(C[n+]1cccc(CNC(=O)c2ccc(OC(F)F)cc2)c1)Nc1cccc(C(F)(F)F)c1	104	4	105	9	106	107	.	.	.	.	.	.
O=C(Nc1ccc(C(=O)O)cc1)Nc1cccc([N+](=O)[O-])c1	121	15	122	8	150*[activator]	660	2	100	102	101	101	94	RGS-Gao=122*
Cn1c(=O)cc(SCC(=O)N2CCCC2)c2ccccc21	101	6	98	38	101	94	.	.	.	.	.	.
CCN1CCCC1CNC(=O)C(=O)Nc1ccccc1OC (stereo unspecified)	153*[activator]	62*	101	13	104	108	.	.	.	.	.	.	RGS-Gao=101*
CC1=C(C(=O)OC(C)C)C(c2ccccc2)NC(=S)N1C (stereo unspecified)	102	3	101	10	103	106	.	.	.	.	.	.
CCOc1cc(-c2nc(C)c(C(C)=O)n2O)ccc1OCC(=O)Nc1ccc(F)cc1	158*[activator]	64*	110	10	103	114	-1	93	90	92	101	77	RGS-Gao=110*
Cn1cc(-c2nnnn2-c2ccc(Cl)cc2)c(=O)c2ccccc21	124	1	130	29	144*[activator]	357	0	101	96	104	100	97	RGS-Gao=130*
O=C(c1ccccc1)c1c2c(cc3sc4ccccc4[n+]13)-c1cccc3cccc-2c13	199*[activator]	5	141	2	115	93	0	104	116	106	123	96	RGS-Gao=141*
Cc1ccc(S(=O)(=O)Nc2nc(C)cc(NN)n2)cc1	?	6	97	.	100	99	.	.	.	.	.	.
CCCOc1ccc(C(CC(=O)O)NC(=O)c2cccs2)cc1 (stereo unspecified)	103	33	100	27	101	99	.	.	.	.	.	.
O=C(Nc1nnc(-c2ccccc2Cl)o1)c1ccco1	.	.	.	31	.	.	2	99	103	101	103	93
CCOC(=O)c1c(C)[nH]c(C(=O)Cn2nnc(-c3ccccc3Cl)n2)c1C	100	37	104	13	100	99	.	.	.	.	.	.
Oc1ccc(N=Nc2n[nH]c(-c3ccccc3)n2)cc1	87	7	91	12	82	14*	1	95	56*	72*	72*	35*	RGS-Gao=91*
Cc1ccc(/C=N/n2c(-c3ccncc3)n[nH]c2=S)cc1	58	3	63	11	51*	-29	2	108	123	109	112	98	RGS-Gao=63*
CCOc1ccc(NC(=O)CSC(N)=O)cc1	106	5	100	43	163*[activator]	243	1	103	90	100	95	91	RGS-Gao=100*
Cc1cc(C)nc(/N=C2\NC(=O)CC3C(=O)NCCN23)n1 (stereo unspecified)	12*	4	21*	24	13*	10*	0	105	95	101	102	79
